The source of these data is the supplement of paper PMC11732987, “Enantioselective OTUD7B fragment discovery through chemoproteomics screening and high-throughput optimisation” (Communications Chemistry, 2025).

Unmarked numbers belong to inactive results.

What all share (experiment): log2 ratio of Biotin-Ahx-Ub-VS probe labelling (fragment/DMSO); higher = less target engagement (more negative = stronger competition), active = hit call of the paper (q ≤ 0.05, log2 ratio ≤ -1)
Common to all, as to settings: compound concentration: 200 uM; treatment time: 3 h

The target of one assay is T1, USP19 (UniProt O94966).
T1 sequence (whole entry): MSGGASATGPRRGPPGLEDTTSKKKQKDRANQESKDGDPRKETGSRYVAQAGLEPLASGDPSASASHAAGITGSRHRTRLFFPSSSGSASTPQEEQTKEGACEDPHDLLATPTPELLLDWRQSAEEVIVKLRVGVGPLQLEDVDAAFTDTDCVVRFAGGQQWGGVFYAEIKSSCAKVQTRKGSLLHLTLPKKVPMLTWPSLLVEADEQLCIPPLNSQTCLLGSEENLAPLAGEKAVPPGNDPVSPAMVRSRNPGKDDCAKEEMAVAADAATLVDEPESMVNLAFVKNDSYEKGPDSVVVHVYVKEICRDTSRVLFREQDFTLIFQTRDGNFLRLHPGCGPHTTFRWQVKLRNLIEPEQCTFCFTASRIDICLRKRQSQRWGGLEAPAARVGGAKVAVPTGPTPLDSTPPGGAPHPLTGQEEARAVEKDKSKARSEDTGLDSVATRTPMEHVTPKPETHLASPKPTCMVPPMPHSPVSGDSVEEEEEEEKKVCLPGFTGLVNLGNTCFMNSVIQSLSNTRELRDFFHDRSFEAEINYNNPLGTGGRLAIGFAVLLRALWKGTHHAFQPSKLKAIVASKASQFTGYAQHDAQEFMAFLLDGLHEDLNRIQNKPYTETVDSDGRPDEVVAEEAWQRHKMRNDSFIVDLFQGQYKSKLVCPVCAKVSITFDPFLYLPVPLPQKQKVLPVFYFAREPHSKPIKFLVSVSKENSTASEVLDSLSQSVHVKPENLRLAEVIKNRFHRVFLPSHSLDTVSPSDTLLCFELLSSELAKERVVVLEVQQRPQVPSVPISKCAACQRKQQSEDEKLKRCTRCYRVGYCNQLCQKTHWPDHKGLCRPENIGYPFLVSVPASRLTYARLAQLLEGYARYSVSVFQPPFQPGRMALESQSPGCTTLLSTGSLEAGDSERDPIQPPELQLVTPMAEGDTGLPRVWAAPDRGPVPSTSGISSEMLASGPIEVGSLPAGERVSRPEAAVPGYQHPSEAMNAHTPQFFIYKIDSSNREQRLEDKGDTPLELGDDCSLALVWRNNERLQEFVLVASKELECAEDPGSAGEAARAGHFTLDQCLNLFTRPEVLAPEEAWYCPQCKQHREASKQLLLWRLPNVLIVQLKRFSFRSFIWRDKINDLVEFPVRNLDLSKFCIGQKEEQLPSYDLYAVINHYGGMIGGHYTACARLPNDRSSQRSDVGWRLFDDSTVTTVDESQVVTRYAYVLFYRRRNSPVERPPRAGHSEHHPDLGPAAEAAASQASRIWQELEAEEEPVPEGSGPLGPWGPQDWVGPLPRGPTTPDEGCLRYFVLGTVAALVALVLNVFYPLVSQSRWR
Put shortly:
(§1)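 Using Biotin-Ahx-Ub-VS at 0.5 µM final for 1 h, DUBs were labelled in HEK293T lysate (495 µg per sample) that had first been treated in triplicate with fragment at 200 µM or vehicle for 3 h. NeutrAvidin enrichment, LysC and trypsin digestion and diaPASEF LC-MS/MS followed. Spectronaut label-free quantities were global-median-normalised. Values are average log2 fragment/vehicle ratios by unpaired t-test, using proteins with ≥2 unique peptides.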

Another assay deals with T2, USP22 (UniProt Q9UPT9).
T2 sequence (whole entry): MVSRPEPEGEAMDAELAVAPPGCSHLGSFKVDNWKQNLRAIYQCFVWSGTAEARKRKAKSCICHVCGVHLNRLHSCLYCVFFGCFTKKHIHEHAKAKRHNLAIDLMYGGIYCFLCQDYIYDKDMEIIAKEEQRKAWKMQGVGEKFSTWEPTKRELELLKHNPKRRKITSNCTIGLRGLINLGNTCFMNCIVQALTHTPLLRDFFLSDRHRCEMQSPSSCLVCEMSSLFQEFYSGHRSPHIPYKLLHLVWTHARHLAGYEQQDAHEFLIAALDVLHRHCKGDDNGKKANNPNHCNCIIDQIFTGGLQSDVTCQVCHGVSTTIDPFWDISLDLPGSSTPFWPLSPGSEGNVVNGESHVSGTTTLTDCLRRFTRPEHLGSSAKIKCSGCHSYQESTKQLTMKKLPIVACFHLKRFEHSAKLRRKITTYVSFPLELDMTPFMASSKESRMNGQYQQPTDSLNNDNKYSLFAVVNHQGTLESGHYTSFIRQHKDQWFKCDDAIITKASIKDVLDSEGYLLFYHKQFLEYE
Put shortly: as §1

Another assay has as its target USP24 (UniProt Q9UPU5). Put shortly:
as §1

The next assay has as its target T3, USP25 (UniProt Q9UHP3).
T3 sequence (whole entry): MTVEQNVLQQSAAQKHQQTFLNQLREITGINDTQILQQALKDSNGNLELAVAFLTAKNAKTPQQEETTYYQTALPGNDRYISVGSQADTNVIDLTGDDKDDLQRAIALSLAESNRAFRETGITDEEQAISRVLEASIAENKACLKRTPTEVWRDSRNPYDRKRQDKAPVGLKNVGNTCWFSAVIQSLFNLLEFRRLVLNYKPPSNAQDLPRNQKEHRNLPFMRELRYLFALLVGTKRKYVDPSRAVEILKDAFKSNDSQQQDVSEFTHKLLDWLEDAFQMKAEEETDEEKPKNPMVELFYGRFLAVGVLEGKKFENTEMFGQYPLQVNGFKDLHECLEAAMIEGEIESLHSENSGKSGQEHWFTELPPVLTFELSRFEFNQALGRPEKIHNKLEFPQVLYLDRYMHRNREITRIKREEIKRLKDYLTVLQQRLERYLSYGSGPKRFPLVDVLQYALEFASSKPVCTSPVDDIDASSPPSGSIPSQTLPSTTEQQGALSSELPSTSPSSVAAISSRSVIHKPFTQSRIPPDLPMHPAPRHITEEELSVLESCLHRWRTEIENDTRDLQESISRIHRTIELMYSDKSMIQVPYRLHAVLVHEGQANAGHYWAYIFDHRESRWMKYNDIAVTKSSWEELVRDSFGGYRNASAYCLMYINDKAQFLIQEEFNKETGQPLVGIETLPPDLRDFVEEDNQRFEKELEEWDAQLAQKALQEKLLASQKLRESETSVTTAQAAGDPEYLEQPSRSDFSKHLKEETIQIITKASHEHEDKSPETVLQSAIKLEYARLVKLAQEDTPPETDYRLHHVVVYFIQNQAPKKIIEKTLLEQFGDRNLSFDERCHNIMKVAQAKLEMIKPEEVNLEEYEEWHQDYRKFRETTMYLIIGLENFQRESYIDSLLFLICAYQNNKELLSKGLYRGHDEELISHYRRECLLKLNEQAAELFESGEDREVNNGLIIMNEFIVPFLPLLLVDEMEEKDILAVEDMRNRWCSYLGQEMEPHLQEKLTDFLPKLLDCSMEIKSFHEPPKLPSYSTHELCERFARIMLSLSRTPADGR
Put shortly:
as §1

Another assay deals with T4, USP28 (UniProt Q96RU2).
T4 sequence (whole entry): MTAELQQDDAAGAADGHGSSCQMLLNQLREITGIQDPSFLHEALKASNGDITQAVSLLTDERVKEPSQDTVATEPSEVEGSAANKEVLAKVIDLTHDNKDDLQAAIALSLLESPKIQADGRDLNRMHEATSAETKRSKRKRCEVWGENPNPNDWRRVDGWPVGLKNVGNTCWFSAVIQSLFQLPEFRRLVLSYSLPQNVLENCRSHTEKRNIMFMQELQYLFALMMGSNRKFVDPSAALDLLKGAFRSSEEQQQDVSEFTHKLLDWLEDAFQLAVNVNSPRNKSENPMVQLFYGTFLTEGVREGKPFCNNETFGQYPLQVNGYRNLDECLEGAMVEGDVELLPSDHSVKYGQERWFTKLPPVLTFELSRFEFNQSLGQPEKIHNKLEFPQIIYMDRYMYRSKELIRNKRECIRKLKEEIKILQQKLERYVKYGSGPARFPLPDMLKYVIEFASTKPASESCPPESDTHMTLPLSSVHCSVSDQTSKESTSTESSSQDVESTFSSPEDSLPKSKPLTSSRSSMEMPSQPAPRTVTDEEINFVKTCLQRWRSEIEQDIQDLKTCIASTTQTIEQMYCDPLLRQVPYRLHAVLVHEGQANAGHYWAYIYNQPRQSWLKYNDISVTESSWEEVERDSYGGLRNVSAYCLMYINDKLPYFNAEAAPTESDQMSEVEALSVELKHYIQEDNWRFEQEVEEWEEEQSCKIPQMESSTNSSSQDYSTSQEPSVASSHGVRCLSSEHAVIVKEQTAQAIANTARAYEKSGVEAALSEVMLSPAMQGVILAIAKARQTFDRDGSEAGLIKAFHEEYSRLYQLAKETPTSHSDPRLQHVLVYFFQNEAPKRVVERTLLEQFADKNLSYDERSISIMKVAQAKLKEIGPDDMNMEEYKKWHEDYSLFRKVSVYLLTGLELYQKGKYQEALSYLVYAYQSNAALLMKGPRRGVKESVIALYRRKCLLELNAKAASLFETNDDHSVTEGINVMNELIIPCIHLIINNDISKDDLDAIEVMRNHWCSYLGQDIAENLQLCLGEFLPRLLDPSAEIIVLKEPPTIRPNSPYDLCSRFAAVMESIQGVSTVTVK
Put shortly: as §1

Sequence of USP24 (Q9UPU5 whole entry): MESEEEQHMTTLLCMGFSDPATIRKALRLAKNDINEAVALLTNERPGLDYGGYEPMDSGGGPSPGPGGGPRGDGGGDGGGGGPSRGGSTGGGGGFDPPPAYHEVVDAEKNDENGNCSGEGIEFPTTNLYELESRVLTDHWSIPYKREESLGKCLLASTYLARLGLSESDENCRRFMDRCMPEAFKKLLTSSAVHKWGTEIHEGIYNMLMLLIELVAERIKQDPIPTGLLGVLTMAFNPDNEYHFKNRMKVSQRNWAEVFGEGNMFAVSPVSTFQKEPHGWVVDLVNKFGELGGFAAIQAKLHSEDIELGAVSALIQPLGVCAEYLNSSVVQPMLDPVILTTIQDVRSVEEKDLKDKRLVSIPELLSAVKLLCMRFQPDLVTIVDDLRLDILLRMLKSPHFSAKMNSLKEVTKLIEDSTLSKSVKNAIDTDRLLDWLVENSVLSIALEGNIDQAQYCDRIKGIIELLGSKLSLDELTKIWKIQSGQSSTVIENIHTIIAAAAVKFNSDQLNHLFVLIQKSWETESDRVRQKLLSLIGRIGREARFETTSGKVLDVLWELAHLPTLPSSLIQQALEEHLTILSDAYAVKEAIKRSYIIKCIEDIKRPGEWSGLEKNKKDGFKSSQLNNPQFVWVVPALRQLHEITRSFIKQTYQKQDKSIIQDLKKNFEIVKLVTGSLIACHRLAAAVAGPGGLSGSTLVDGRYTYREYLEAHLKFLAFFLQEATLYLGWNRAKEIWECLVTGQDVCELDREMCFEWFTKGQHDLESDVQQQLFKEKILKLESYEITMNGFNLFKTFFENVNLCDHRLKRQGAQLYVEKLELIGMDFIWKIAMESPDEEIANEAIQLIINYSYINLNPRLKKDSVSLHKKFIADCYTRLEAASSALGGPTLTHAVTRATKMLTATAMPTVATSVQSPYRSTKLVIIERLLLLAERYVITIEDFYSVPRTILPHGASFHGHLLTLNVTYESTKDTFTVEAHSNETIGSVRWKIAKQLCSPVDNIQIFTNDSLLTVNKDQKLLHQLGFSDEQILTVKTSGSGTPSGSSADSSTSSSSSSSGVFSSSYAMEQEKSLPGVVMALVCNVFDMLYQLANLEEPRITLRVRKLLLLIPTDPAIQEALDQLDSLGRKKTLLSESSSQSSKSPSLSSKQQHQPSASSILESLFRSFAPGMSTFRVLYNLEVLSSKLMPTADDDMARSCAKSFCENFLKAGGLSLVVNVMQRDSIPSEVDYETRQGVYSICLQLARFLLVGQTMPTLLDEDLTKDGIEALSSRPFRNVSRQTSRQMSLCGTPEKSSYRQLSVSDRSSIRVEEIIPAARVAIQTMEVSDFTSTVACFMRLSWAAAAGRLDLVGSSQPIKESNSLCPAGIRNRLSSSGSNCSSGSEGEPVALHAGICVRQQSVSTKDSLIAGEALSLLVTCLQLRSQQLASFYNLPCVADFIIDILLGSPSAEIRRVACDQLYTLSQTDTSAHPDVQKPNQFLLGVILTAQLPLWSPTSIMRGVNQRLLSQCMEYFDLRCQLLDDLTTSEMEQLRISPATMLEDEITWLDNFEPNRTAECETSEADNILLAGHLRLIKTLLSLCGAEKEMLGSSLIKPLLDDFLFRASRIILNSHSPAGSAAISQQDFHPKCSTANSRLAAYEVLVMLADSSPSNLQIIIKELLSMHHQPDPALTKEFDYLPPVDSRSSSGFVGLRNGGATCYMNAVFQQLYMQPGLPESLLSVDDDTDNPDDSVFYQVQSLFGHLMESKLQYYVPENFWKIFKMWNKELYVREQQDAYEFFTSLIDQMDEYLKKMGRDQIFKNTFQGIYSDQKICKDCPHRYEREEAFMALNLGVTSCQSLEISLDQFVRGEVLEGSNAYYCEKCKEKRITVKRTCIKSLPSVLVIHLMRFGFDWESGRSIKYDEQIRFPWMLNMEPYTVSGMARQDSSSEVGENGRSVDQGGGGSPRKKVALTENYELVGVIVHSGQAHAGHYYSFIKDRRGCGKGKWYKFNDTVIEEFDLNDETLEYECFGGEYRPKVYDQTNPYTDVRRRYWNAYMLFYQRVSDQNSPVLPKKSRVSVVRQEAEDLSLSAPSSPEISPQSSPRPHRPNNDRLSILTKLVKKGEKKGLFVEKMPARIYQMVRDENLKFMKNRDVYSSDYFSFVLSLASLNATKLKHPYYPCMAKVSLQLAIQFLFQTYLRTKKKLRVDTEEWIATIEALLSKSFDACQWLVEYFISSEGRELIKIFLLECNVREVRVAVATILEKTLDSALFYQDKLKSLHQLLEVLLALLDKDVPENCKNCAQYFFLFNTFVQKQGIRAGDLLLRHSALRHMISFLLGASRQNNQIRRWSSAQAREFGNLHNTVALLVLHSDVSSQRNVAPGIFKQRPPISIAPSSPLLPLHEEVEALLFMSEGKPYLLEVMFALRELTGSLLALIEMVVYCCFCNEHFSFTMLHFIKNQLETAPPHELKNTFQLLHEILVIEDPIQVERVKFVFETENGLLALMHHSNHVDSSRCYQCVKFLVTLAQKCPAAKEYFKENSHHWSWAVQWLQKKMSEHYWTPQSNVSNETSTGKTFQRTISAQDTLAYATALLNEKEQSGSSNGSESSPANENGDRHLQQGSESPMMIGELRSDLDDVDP

As for `O=C(CCl)N1c2ccccc2NC(=O)C12CCCC2`, the “log2 ratio of Biotin-Ahx-Ub-VS probe labelling” value was -0.0862 with USP19; 0.00548 in the assay with USP22; -2.66 (active) with USP24; -0.252 with USP25; -0.397 with USP28.
